The record followed here is PubChem BioAssay (NCATS).

Assay [1] is described as follows: qHTS Screen of the MIPE 4.0 Collection Against Ewings Sarcoma (EW8) (AID 1259255). Further: nearly all actives have a fitted effect of over 35% in size. Further: potency means the concentration at half of the fitted maximal effect. In short, it runs like this: (§1)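 Compound titrations go onto adherent log-phase cells 4 h after seeding, incubate 48 h at 37C, then CellTiter-Glo luminescence reports viability relative to DMSO and cell-free controls.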
Background: In qHTS, concentration-response curves come from the screen itself.

The nature of assay [2]: qHTS Screen of the MIPE 4.0 Collection Against Ewings Sarcoma (TC32) (AID 1259256). Further: nearly all actives have a fitted effect of over 45% in size. Further: potency means the concentration at half of the fitted maximal effect. In short, it runs like this:
as §1

Assay [3] can be described thus: P-glycoprotein substrates identified in KB-3-1 adenocarcinoma cell line, qHTS therapeutic library screen (AID 1346986). Further: nearly all actives have a fitted effect of over 60% in size.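 Further: potency means the concentration at half of the fitted maximal effect; potency is for cytotoxicity meaning loss of cell viability.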 In short, it runs like this: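 Resistance attributable to P-gp was assessed by comparing AC50 in KB-8-5-11 with parental KB-3-1 and by tariquidar reversal. Cells were exposed 72 h and viability read by CellTiter-Glo.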
Assay [4] in a line: Identifying Small Molecule Inhibitors of Pancreatic Cancer Stem Cells (SN12C, Adherent) (AID 1259358).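 Further: cell survival measured after 48 h of compound exposure.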 Further: potency means the concentration at half of the fitted maximal effect. In short, it runs like this: (§2)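 Viability is scored by CellTiter-Glo luminescence 48 h after dosing, expressed as percent activity against vehicle and no-cell references. Spheroid formats rely on cells cultured 14 days in stem cell media beforehand.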
A short description of assay [5]: Identifying Small Molecule Inhibitors of Pancreatic Cancer Stem Cells (SN12C, Spheroid) (AID 1259360). Further: potency means the concentration at half of the fitted maximal effect. The note with it: Potency: SN12C spheroid viability. In short, it runs like this: (§3)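 After a 4 h attachment period, compounds were pinned into wells and cultures held 48 h under standard incubator conditions. Viability was then measured as CellTiter-Glo luminescence following 10 min at room temperature.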

Assay [6] in a line: Identifying Small Molecule Inhibitors of Pancreatic Cancer Stem Cells (A278, Adherent) (AID 1259361).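 Further: viability read after 48 h compound exposure; nearly all actives have a fitted effect of over 35% in size.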 An outline of the steps:
as §2

Assay [7] can be described thus: qHTS assay to identify small molecule inhibitors of chordoma cells - UCH-2 (AID 1259356). Further: series mostly up to about 46 µM.
The nature of assay [8]: Identifying Small Molecule Inhibitors of Pancreatic Cancer Stem Cells (A2780, Spheroid) (AID 1259357).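 Further: spheroids pre-formed over 14 days in stem cell medium on hydrogel; compound exposure lasted 48 h before the ATP luminescence read.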 The note with it: Potency: A2780 spheroid viability. An outline of the steps: as §3
Assay [9] in a line: Identifying Small Molecule Inhibitors of Pancreatic Cancer Stem Cells (Panc1, Spheroid) (AID 1259359).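 Further: compound exposure lasted 48 h before reading.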 Further: potency means the concentration at half of the fitted maximal effect. In short, it runs like this:
as §2

Records with an inconclusive call do not appear. The source made the active and inactive calls. The call rests on the fitted dose curve; in most records, active means well fitted curve in the direction sought with a large enough effect; inconclusive means small, poorly fitted or top-dose-only effect, or another doubt; inactive means no such curve, though single readings can be large; an effect the other way counts as inactive or inconclusive.

On to `CN(C)c1nc(Cc2ccc(NC(=O)c3ccc(C(F)(F)F)cc3)cc2)nc(N(C)C)c1CC(=O)O`, for which the Potency entry in [1], in [2] and in [3] was “inactive” in each case.

Consider `COc1cc(N2CCN(C)CC2)ccc1Nc1nc(N)c(C(=O)c2c(Cl)cccc2Cl)s1`, for which the Potency in assay [1] is 16.6 µM (active); in assay [2] it was 10.5 µM (active).

Take `COc1ccc(C=CC(=O)Nc2ccccc2C(=O)O)cc1OC`: the Potency entry in assay [1] and in assay [2] was “inactive” each time.

For `OCCn1cc(-c2ccc3c(c2)CCC3=NO)c(-c2ccncc2)n1`, the Potency result in [1], in assay [4] and in assay [5] was “inactive” in each case. The IC50 (viability decrease) in assay [6] was 16.6 µM (active).

For `Cc1ccccc1C(C(=O)NC1CCCCC1)N(C(=O)CNc1ccc(C#N)cc1)c1cccc(F)c1` (stereo not drawn), the Potency entry in [1], in [2] and in [3] was “inactive” in each case.

As for `CC(C)(F)C[C@H](N[C@@H](c1ccc(-c2ccc(S(C)(=O)=O)cc2)cc1)C(F)(F)F)C(=O)NC1(C#N)CC1`, the Potency in assay [1] is 16.6 µM (active); in assay [2] it was 18.7 µM (active).

Turning to `Clc1ccc(C2(c3ccc(-c4cn[nH]c4)cc3)CCNCC2)cc1`, the Potency in [1] was 23.5 µM (active); in assay [2], 20.9 µM (active).

As to `CN1CC(=O)N2C(Cc3c([nH]c4ccccc34)[C@H]2c2ccc3c(c2)OCO3)C1=O` (stereo partly drawn), the Potency entry in [1] and in [2] was “inactive” each time. In assay [7], the call was inactive.

For `CN1C(=O)C(Cc2c[nH]c3ccccc23)NC1=S` (stereo not drawn), the Potency result in assay [1], in [2], in [8], in assay [4], in [5] and in [3] was “inactive” each time. Also, in assay [6], the IC50 (viability decrease) result is “inactive”.

`C=CC[N+]1([C@H]2C[C@H]3[C@@H]4CC[C@H]5C[C@H](O)[C@@H](N6CCOCC6)C[C@]5(C)[C@@H]4CC[C@]3(C)[C@H]2OC(C)=O)CCCC1`: the Potency result in assay [1] and in assay [2] was “inactive” throughout.

Consider `C[C@H]1O[C@@H](n2cc(F)c(=O)[nH]c2=O)[C@H](O)[C@H]1O`, for which the Potency in [2] is 9.35 µM (active).

With `Cc1cccc(-c2[nH]c(C(C)(C)C)nc2-c2ccc3c(c2)OCO3)n1`, the Potency in assay [2] was 10.5 µM (active).

For the compound `CO[C@@H]1C(N(C)C(=O)c2ccccc2)C[C@H]2O[C@]1(C)n1c3ccccc3c3c4c(c5c6ccccc6n2c5c31)C(=O)NC4=O` (stereo partly drawn), in [2], the Potency was 3.32 µM (active).

For the compound `Cn1cnc(-c2cc3nccc(Oc4ccc(NC(=S)NC(=O)Cc5ccccc5)cc4F)c3s2)c1`, the Potency in [2] is 18.7 µM (active).

Turning to `CN(C)CCOc1cc(-c2cn[nH]c2)ccc1NC(=O)C1COc2ccccc2O1` (stereo not drawn), the Potency in [2] was 11.8 µM (active).

Turning to `O=C(O)c1ccc(O)c2ncc(N3CCOCC3)cc12`, the Potency entry in assay [4] and in assay [5] was “inactive” each time.

For `CNC(=O)c1c(-c2ccc(F)cc2)oc2cc(N(CCO)S(C)(=O)=O)c(C3CC3)cc12`, in assay [2], the Potency entry is “inactive”.

Regarding `O=C1CN2Cc3c(ccc(Cl)c3Cl)N=C2N1`, the Potency in assay [2] is 23.5 µM (active).

As for `CSc1cccc(Nc2ncc3cc(-c4c(Cl)cccc4Cl)c(=O)n(C)c3n2)c1`, in [3], the Potency was 2.06 µM (active).

`CNC(=O)[C@H](CC1=CN=C2C=CCC=C12)NC(=O)[C@@H](CC(=O)NO)CC(C)C`: the Potency result in assay [2] is “inactive”.

`C[C@H]1COC2=C1C(=O)C(=O)c1c2ccc2c1CCCC2(C)C`: in assay [2], the Potency was 23.5 µM (active).

As for `CCCCOCCOc1nc(-c2ccc(C(=O)O)c(F)c2)sc1C`, the Potency result in [8], in [4] and in assay [5] was “inactive” in each case. In addition, the IC50 (viability decrease) result in [6] is “inactive”.

Consider `CC1=C[C@@H]2[C@@H]([C@@H](O)C[C@@]3(C)[C@H]2C[C@@H](C)[C@]3(O)C(=O)CO)[C@@]2(C)Cc3cnn(-c4ccccc4)c3C=C12`, for which the Potency is 23.5 µM (active) in assay [2], 20.9 µM (active) in assay [9] and 26.4 µM (active) in assay [5]. Also, the Potency result in [8] is “inactive”. The IC50 (viability decrease) in [6] is 20.9 µM (active).

`C[C@@H](NC(=O)c1ncnc(N)c1Cl)c1ncc(C(=O)Nc2cc(C(F)(F)F)c(Cl)cn2)s1`: the Potency in [2] is 23.5 µM (active). For the same compound, the Potency result in [3] is “inactive”.

For `Cc1cc(-c2ncc(CC(=O)Nc3ccc(-c4cnccn4)cn3)cc2C)ccn1`, in assay [2], the Potency is 23.5 µM (active).

In the case of `Cc1cc(C(C)Nc2ccccc2)c2nc(N3CCOCC3)cc(=O)n2c1` (stereo not drawn), the Potency in assay [2] was 23.5 µM (active). The Potency result in assay [3] was “inactive”.

Consider `N#CC(c1ccc(Cl)cc1)c1c(Cl)cc(-n2ncc(=O)[nH]c2=O)cc1Cl` (stereo not drawn), for which, in assay [2], the Potency result was “inactive”. Moreover, the result in [7] was inactive.

In the case of `COC(=O)Nc1ccc(-c2nc(N3CCOCC3)c3cnn(C4CCN(C(=O)OC)CC4)c3n2)cc1`, the Potency in assay [1] is 0.148 µM (active); in [4] it was 0.264 µM (active); in [5], 1.05 µM (active); in assay [3] it was 1.64 µM (active).

For the compound `Nc1ncnc2c1c(-c1cccc(OCc3ccccc3)c1)cn2C1CC(CN2CCC2)C1` (stereo not drawn), the Potency in assay [2] is 4.69 µM (active).

As to `c1ccc(CNc2nc(N3CCOc4ccccc43)nc3c2CCCC3)cc1`, the Potency entry in assay [2] is “inactive”.

As for `CO[C@H]1/C=C\O[C@@]2(C)Oc3c(C)c(O)c4c(O)c(c(C=NN5CCN(C6CCCC6)CC5)c(O)c4c3C2=O)NC(=O)C(C)=CC=C[C@H](C)[C@H](O)[C@@H](C)[C@@H](O)[C@@H](C)[C@H](OC(C)=O)[C@H]1C`, in [2], the Potency result is “inactive”.

For the compound `Clc1ccc(COC(Cn2ccnc2)c2ccc(Cl)cc2Cl)c(Cl)c1` (stereo not drawn), the Potency in assay [2] is 18.7 µM (active). Moreover, the outcome in assay [7] was inactive.

In the case of `Cc1ccc(S(=O)(=O)OCC(=O)Nc2ccc(C(=O)O)c(O)c2)cc1`, in assay [2], the Potency was 11.8 µM (active). The Potency entry in assay [3] is “inactive”.

As to `CN(C)c1ccccc1CN1CCCN(Cc2ccccc2N(C)C)C1c1ccncc1`, the Potency in assay [1] was 18.7 µM (active). In addition, in [3], the Potency result was “inactive”.

`CC1CNc2c(cccc2S(=O)(=O)N[C@@H](CCCN=C(N)N)C(=O)N2CC[C@@H](C)C[C@@H]2C(=O)O)C1` (stereo partly drawn): the Potency in assay [2] was 14.8 µM (active).

Regarding `N#Cc1ccc(Oc2ccc3c(c2)COB3O)cc1`, the Potency result in assay [2] is “inactive”.

For the compound `CCC[C@@H](NC(=O)[C@@H]1[C@H]2CCC[C@@H]2CN1C(=O)[C@@H](NC(=O)[C@@H](NC(=O)c1cnccn1)C1CCCCC1)C(C)(C)C)C(=O)C(=O)NC1CC1`, the Potency in [1] is 16.6 µM (active). The Potency result in assay [3] was “inactive”.

In the case of `Cn1c(=O)c(Oc2ccc(F)cc2F)cc2cnc(NC3CCOCC3)nc21`, the Potency entry in assay [2] and in assay [3] was “inactive” in each case.

Regarding `CO[C@H]1/C=C\O[C@@]2(C)Oc3c(C)c(O)c4c(O)c(c5c(nc6cc(C)ccn65)c4c3C2=O)NC(=O)C(C)=CC=C[C@H](C)[C@H](O)[C@@H](C)[C@@H](O)[C@@H](C)[C@H](OC(C)=O)[C@H]1C`, in [2], the Potency result was “inactive”.

As for `Cc1c(C(=O)Nc2ccc(N3C[C@@H](C)O[C@@H](C)C3)nc2)cccc1-c1ccc(OC(F)(F)F)cc1`, the Potency entry in [8] and in [4] was “inactive” each time.

For `O=C(NC[C@H](O)CO)c1ccncc1Nc1ccc(I)cc1F`, the Potency result in [3] is “inactive”.

Take `COc1c(C)cnc(Cn2cnc3c(Cl)nc(N)nc32)c1C`: the results for the Potency in assay [2] and in [5] were 0.132 µM (active) and 0.264 µM (active), respectively. Moreover, in assay [9], the Potency entry is “inactive”. Moreover, the IC50 (viability decrease) in assay [6] was 0.0935 µM (active).

On to `CCC(=O)OCC(=O)[C@@]1(OC(=O)CC)[C@@H](C)C[C@@H]2[C@H]3CCC4=CC(=O)C=C[C@]4(C)[C@@]3(F)[C@@H](O)C[C@@]21C`, for which the Potency entry in assay [2] and in assay [3] was “inactive” throughout.

Take `O=C(Nc1ccccc1)Nc1ccc(-c2ccc(C(=O)[C@H]3CCC[C@H]3C(=O)O)cc2)cc1`: the Potency in [2] was 18.7 µM (active).

On to `COC(=O)[C@H](c1ccccc1Cl)N1CCc2sccc2C1`, for which the Potency entry in [1] and in assay [3] was “inactive” in each case.

Consider `CC(=O)Nc1cccc(-n2c(=O)n(C3CC3)c(=O)c3c(Nc4ccc(I)cc4F)n(C)c(=O)c(C)c32)c1`, for which, in assay [2], the Potency is 23.5 µM (active). The Potency result in [8] was “inactive”.

For `CNc1nc(Nc2ccc(C(=O)N3CCOCC3)cc2OC)ncc1Cl`, the Potency entry in assay [1] and in assay [3] was “inactive” throughout.

Regarding `Oc1ccc(C=Cc2cc(O)cc(O)c2)cc1`, in assay [2], the Potency is 18.7 µM (active).

On to `Cc1nc2c([nH]1)CCN(C(=O)c1ccc(NC(=O)c3ccccc3-c3ccccc3)cc1)c1ccccc1-2`, for which the Potency entry in [2] is “inactive”.

Take `CNC(=O)c1ccc2c(C(=Nc3cccc(CN(C)C)c3)c3ccccc3)c(O)[nH]c2c1`: the Potency entry in assay [2] and in assay [3] was “inactive” each time.
